D1 ag – agonists of human D1 dopamine receptor; P21728; HEK293 T-REx D1 cells, calcium flux, agonist mode; activation, % at 2 µM; 360,000 tested, 1% active; AID 504660; in the data active = activation above about 30%; also: 0% is about no effect
Target sequence (P21728 whole entry, looked up): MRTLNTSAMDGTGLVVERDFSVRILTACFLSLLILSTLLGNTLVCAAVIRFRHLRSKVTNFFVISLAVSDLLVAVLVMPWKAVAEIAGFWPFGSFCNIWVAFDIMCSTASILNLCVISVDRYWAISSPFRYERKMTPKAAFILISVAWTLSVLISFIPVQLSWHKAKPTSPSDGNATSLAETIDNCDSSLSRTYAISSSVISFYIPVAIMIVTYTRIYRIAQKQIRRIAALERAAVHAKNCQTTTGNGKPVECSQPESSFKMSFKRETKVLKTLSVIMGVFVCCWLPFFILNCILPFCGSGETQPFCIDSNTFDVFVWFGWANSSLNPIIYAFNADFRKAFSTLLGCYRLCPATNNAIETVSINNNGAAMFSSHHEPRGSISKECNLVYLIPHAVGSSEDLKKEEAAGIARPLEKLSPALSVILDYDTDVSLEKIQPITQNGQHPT
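Agonism was scored from calcium flux recorded over 180 s (1 read/s) after pintool compound addition, following a 10-cycle baseline. Cells were inducible force-coupled HEK293 TREx D1, plated overnight at 30 C and loaded with no-wash calcium dye.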
D1 PAM – potentiators of human D1 dopamine receptor. P21728. HEK293 TREx D1 cells, calcium flux, dopamine EC20 potentiation. potentiation, % at 10 µM. 360,000 tested, 0.036% active; in the data active = potentiation above about 30%; also: 0% is about no effect
D1 antag – antagonists of human D1 dopamine receptor | 360,000 tested, 3.2% active | AID 504652 | activity change, negative = inhibition, % at 10 µM | HEK293 TREx D1 cells, calcium flux, dopamine EC80; hits give low values; in the data active = activity change below about -30%; also: % is scaled to controls: 0 for no effect and ±100 for the full control effect
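Cells carrying a force-coupled, tetracycline-inducible human D1 receptor report calcium flux. Each well gets a 10 s baseline, compound with 180 s monitoring, then an EC80 dopamine stimulus with a second 180 s kinetic read.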
TRPV1 PAM – potentiators of human vanilloid receptor 1 (TRPV1); Q8NER1; TRPV1-expressing cells, Fluo-8 calcium influx, capsaicin EC20 potentiation; potentiation, % at 8.33 µM; 320,000 tested, 0.02% active; in the data active = potentiation above about 80%; inconclusive = between about 30% and that limit; also: 0% is about no effect
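Fluo-8 calcium influx in TRPV1-expressing cells, kinetic read (ex 480/em 520 nm). Compound added and read 3 min for agonist activity, followed by capsaicin at EC20 final and 2 min further read for enhancement.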
TRPV1 agonist – activates the human vanilloid receptor TRPV1. activation, % at 8.33 µM. Q8NER1. 320,000 tested, 0.19% active. TRPV1-expressing cells, Fluo-8 calcium influx, agonist mode. AID 540275; in the data active = activation above about 80%; inconclusive = between about 30% and that limit; also: 0% is about no effect
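Fluo-8 calcium influx in TRPV1-expressing cells, kinetic read (ex 480/em 520 nm). Compound added and read 3 min for agonist activity, followed by capsaicin at EC20 final and 2 min further read for enhancement.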
The depositor's hits bear a star; ? = inconclusive; . = not tested or not shown; ! = a repeat was not active. In the library only some 4.2% were active in any assay of this set; here they are far more common.

SMILES	D1 ag	D1 PAM	D1 antag	TRPV1 PAM	TRPV1 agonist
O=C(CN1C(=O)c2cccc3cccc1c23)Nc1ccccc1Br	-1	-3	11	.	.
CN1CCc2cc(Cl)c(O)cc2[C@@H](c2ccccc2)C1	0	-3	-89*	3	-2
O=C(Nc1ccccc1C(=O)Nc1ccccn1)c1ccccc1F	5	0	-2	-16	28
O=C(c1ccc(-n2c(SCc3cccc(F)c3)nc3ccccc3c2=O)cc1)N1CCOCC1	6	2	-13	-9	87*
O=C(NCc1ccccc1F)c1cccc(NC(=O)N2CCSc3ncccc32)c1	-1	-3	-12	.	.
CSc1cccc(NC(=O)C2CCN(c3ncnc4c3nc3n4CCCCC3)CC2)c1	0	-1	4	.	.
CCC(C)NC(=O)c1cc(CC(C)C)on1 (stereo not given)	2	1	-30*	-1	3
Cc1ccc2oc(=O)c(S(=O)(=O)c3ccc(C(C)(C)C)cc3)cc2c1	2	5	-5	.	.
COCCNC(=O)c1ccc2c(=O)n(CCc3ccccc3)c(SCC(=O)CC(=O)OC)nc2c1	1	-5	-34*	.	.
CCCCCCCN1C/C=C\C(c2ccc(OC)cc2)N(Cc2ccc(F)cc2)C(=O)[C@H]1Cc1ccccc1 (stereo not given in full)	10	-1	-10	1	1
COc1ccc(N2CCN(CCCNC(=O)c3ccc4nc(N5CCCCC5)sc4c3)CC2)cc1	13	-4	-57*	.	.
CCCc1cnc2c(c1SCC(=O)N(C)c1ccccc1)c(=O)n(C)c(=O)n2C	-4	-2	.	.	.
Cc1ccc(NC2=C(Cl)C(=O)OC2OC(=O)c2ccccc2)c(C)c1 (stereo not given)	9	-2	-51*	-2	5
O=C(NCCCN1CCN(c2ccc(F)cc2)CC1)c1ccc2nc(Cc3ccccc3)oc2c1	26	-4	-38*	.	.
COc1ccccc1NC(=O)C(=O)N/N=C(\C)CC(=O)Nc1ccccn1	1	-6	-35*	-4	-1
O=C(O)CCCCCNCc1ccncc1	1	-10	-41*	2	-5
O=C(NCCc1nc2ccccc2n1Cc1ccccc1F)c1ccc(F)cc1	10	-4	-36*	-2	?
COc1ccccc1CNC(=O)c1ccc(-c2nc(CN3CCc4ccccc43)c(C)o2)cc1	1	-2	-4	.	.
Cc1c(C(=O)NCc2ccccc2)sc2nc3n(c(=O)c12)CCCCC3	45*	-1	0	.	.
O=C(Nc1cc(F)ccc1F)N1CCN(c2ccnc3cc(Cl)ccc23)CC1	11	-13	-19	-22	?
COC(=O)c1ccc(C23CC4(C2)[C@H](CN(Cc2ccc(C(F)(F)F)cc2)[C@@H]4c2ccccc2)C3c2ccc(C(F)(F)F)cc2)cc1 (stereo not given in full)	2	0	23	-17	4
CCOc1ccc(-c2c(C(=O)N/N=C(\C)c3cccs3)nnn2-c2nonc2N)cc1	44*	-3	33	4	5
COc1ccc(N=Cc2sc(O)c3ccccc23)cc1	544*	9	-82*	0	2
O=C(O)c1cc(-c2ccc(/C=c3\sc4nc5ccc(Br)cc5n4c3=O)o2)ccc1Cl	36*	1	7	-4	-3
O=C(CCN1C(=O)c2ccccc2S1(=O)=O)Nc1ccc(Cl)cc1	5	-2	-52*	15	-11
SMILES	D1 ag	D1 PAM	D1 antag	TRPV1 PAM	TRPV1 agonist
Cc1ccc(CCNC(=O)CN(c2ccc(C)cc2)S(=O)(=O)c2c(C)noc2C)cc1	1	0	-1	-9	5
CC(C)(C)OC(=O)N1CCC(c2c(C(=O)N3CCOCC3)cnn2-c2cccc(F)c2)CC1	2	-7	6	.	.
CN(C)CCN(C(=O)C1CCN(S(=O)(=O)c2cccs2)CC1)c1nc2ccc(F)cc2s1	5	-4	27	1	5
Cc1c(Cl)cccc1Nc1nc(N)nc(CN2CCc3ccccc3C2)n1	3	-7	-6	-1	2
CC(C)(C)SCCNS(=O)(=O)c1ccc(Cl)cc1	0	-4	-8	28	4
N#CC1(P(=O)(c2ccccc2)c2ccccc2)CCCC1	0	4	14	111*	-4
COc1ccc(NC(=O)CSc2nc(-c3ccc(OC)cc3)cc(=O)[nH]2)cc1	57*	-4	7	.	.
CN(C)c1ccc(CNC(=O)CN(C)S(=O)(=O)c2cccc3cccnc23)cc1	0	.	-66*	6	1
CCOC(=O)c1ccc(N2C(=O)c3[nH]nc(-c4ccccc4)c3C2c2cccs2)cc1 (stereo not given)	25	6	28	.	.
Cc1ccc2c(c1)[C@@H]1CN(C)CC[C@@H]1N2S(=O)(=O)c1ccc([N+](=O)[O-])cc1	60*	-1	-1	11	-3
Cc1cc(C(=O)NCc2ccccc2Cl)n(-c2ccccc2)n1	1	-3	-38*	16	-1
S=C(NCCN1CCOCC1)N/N=C/c1c2ccccc2cc2ccccc12	32*	1	-3	5	2
CC(=O)c1cc2c(O)c(O)ccc2o1	5	0	12	-6	-3
O=C(NCc1ccc(Cl)cc1)c1ccc(-c2ccccc2C(F)(F)F)o1	33*	-3	-39*	2	-1
COc1ccc(CCNC(=O)CSc2n[nH]c(-c3ccccc3Cl)n2)cc1OC	0	-2	-7	.	.
CC(=O)c1cc(C#N)c(SCCC(C)C)nc1C	8	0	-41*	3	16
CC(CN1CCNCC1)(NS(=O)(=O)c1ccccc1)c1ccccc1 (stereo not given)	0	-13	-35*	3	0
CCOC(=O)CSC1=NC(=O)/C(=C/c2ccc(OC)cc2)S1	6	-8	-37*	1	2
O=C(COc1ccc2c(c1)OCO2)Nc1ccccc1F	0	-2	.	-18	14
Cc1csc(Nc2cccc3ccccc23)n1	0	-6	-46*	4	0
CCOc1ccccc1N/C(=C(/C(Cl)=C(Cl)Cl)[N+](=O)[O-])n1cncn1	1	-11	-39*	3	-5
CCSc1nc(C)c(C(C)=O)cc1C#N	1	-4	17	?	-8
CCOC(=O)c1cccc(NC(=O)COc2nsnc2N2CCOCC2)c1	25	.	-6	24	-6
CC(=O)N1N=C(c2cccc(NS(C)(=O)=O)c2)CC1c1cccs1 (stereo not given)	0	3	-8	6	-2
O=C(COc1ccc(Cl)cc1Cl)Nc1nnc(C2=COCCO2)o1	2	-7	-69*	2	0
CCC(=O)N(CCc1ccccc1)Cc1cc2cccc(C)c2[nH]c1=O	5	1	-43*	22	88*
CCOc1ccc(-c2cc(NC(=O)Nc3cccc(C(C)=O)c3)c(C(=O)OC)s2)cc1	5	-2	2	.	.
CCCn1c(=N)c(S(=O)(=O)c2ccccc2)cc2c(=O)n3ccccc3nc21	5	2	-16	-11	?

Screening results from PubChem BioAssay.
